# Measured values published in ChEMBL document CHEMBL5606458, “ASAP - ZIKV NS2B-NS3 protease fluorescence single point” (2024).
# Out of some 2,700 compounds screened, about 160 (5.9%) showed an effect of 50% or more. This is one part of a sample in which strong results are shown more often than they occur.
# Target: Nonstructural protein 3 (Zika virus) (UniProt A0A024AXB9)
# Sequence (A0A024AXB9 as listed by the source): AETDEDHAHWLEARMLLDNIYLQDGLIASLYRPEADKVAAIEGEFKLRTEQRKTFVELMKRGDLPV
smiles,measurement,setting,value
CCc1cc(C)nc(C2CCN(Cc3c[nH]c4ccccc34)CC2)n1,inhibition,"PRVABC59, Concentration 49.5 uM, Number of replicates 2.0, Standard deviation 0.9221110052573533 %",41.8%
same,inhibition,"PRVABC59, Concentration 99.01 uM, Number of replicates 2.0, Standard deviation 1.5508934318704077 %",59.5%
same,inhibition,"PRVABC59, Concentration 198.0 uM, Number of replicates 2.0, Standard deviation 1.118702788500296 %",75.2%
c1cc(C2CCN(Cc3c[nH]c4ccccc34)CC2)c2ccncc2c1,inhibition,"PRVABC59, Concentration 49.5 uM, Number of replicates 2.0, Standard deviation 0.9049501572428696 %",65.6%
same,inhibition,"PRVABC59, Concentration 99.01 uM, Number of replicates 2.0, Standard deviation 0.6350269036884285 %",80.3%
same,inhibition,"PRVABC59, Concentration 198.0 uM, Number of replicates 2.0, Standard deviation 0.1685064720944352 %",90%
c1ccc2c(CN3CCC(c4cscn4)CC3)c[nH]c2c1,inhibition,"PRVABC59, Concentration 49.5 uM, Number of replicates 2.0, Standard deviation 0.07712401232790286 %",65.8%
same,inhibition,"PRVABC59, Concentration 99.01 uM, Number of replicates 2.0, Standard deviation 0.031176529605690447 %",79.9%
same,inhibition,"PRVABC59, Concentration 198.0 uM, Number of replicates 2.0, Standard deviation 0.07383858119278165 %",89.2%
FC(F)(F)c1ccccc1C1CCN(Cc2c[nH]c3ccccc23)CC1,inhibition,"PRVABC59, Concentration 49.5 uM, Number of replicates 2.0, Standard deviation 0.039004379485921774 %",33%
same,inhibition,"PRVABC59, Concentration 99.01 uM, Number of replicates 2.0, Standard deviation 0.833177783151486 %",38.2%
same,inhibition,"PRVABC59, Concentration 198.0 uM, Number of replicates 2.0, Standard deviation 1.0547312903060968 %",41.8%
C#CCn1ccnc(N2CC[C@H](CO)C2)c1=O,inhibition,"PRVABC59, Concentration 49.5 uM, Number of replicates 2.0, Standard deviation 1.0450300973032534 %",12.1%
same,inhibition,"PRVABC59, Concentration 99.01 uM, Number of replicates 2.0, Standard deviation 3.6329706761941627 %",19.8%
same,inhibition,"PRVABC59, Concentration 198.0 uM, Number of replicates 2.0, Standard deviation 1.3173095282768474 %",33.5%
CCCC[C@H](NC(=O)OC(C)(C)C)C(=O)N[C@H](C(=O)NCc1ccc(C(N)=O)cc1)c1ccc(OCc2ccccc2)cc1,inhibition,"PRVABC59, Concentration 49.5 uM, Number of replicates 2.0, Standard deviation 0.2512152790248196 %",-3.29%
same,inhibition,"PRVABC59, Concentration 99.01 uM, Number of replicates 2.0, Standard deviation 1.1330320426444238 %",4.53%
same,inhibition,"PRVABC59, Concentration 198.0 uM, Number of replicates 2.0, Standard deviation 0.18969183837952716 %",69.4%
CCCC[C@@H](NC(=O)OC(C)(C)C)C(=O)N[C@@H](C(=O)NCc1ccc(CN)cc1)c1ccc(OCc2ccccc2)cc1,inhibition,"PRVABC59, Concentration 49.5 uM, Number of replicates 2.0, Standard deviation 0.1534981479270999 %",98.5%
same,inhibition,"PRVABC59, Concentration 99.01 uM, Number of replicates 2.0, Standard deviation 0.024832248793042588 %",99.6%
same,inhibition,"PRVABC59, Concentration 198.0 uM, Number of replicates 2.0, Standard deviation 0.14898809796164614 %",99%
CCn1ccnc(N2CC[C@H](c3cccnc3)C2)c1=O,inhibition,"PRVABC59, Concentration 49.5 uM, Number of replicates 2.0, Standard deviation 0.6295639977718405 %",11.1%
same,inhibition,"PRVABC59, Concentration 99.01 uM, Number of replicates 2.0, Standard deviation 0.9611868657983497 %",17.2%
same,inhibition,"PRVABC59, Concentration 198.0 uM, Number of replicates 2.0, Standard deviation 2.077820749798943 %",29.9%
O[C@@H]1CNC[C@H]1c1c[nH]c2ccccc12,inhibition,"PRVABC59, Concentration 49.5 uM, Number of replicates 2.0, Standard deviation 0.0908773719339778 %",4.36%
same,inhibition,"PRVABC59, Concentration 99.01 uM, Number of replicates 2.0, Standard deviation 0.868383551474818 %",12%
same,inhibition,"PRVABC59, Concentration 198.0 uM, Number of replicates 2.0, Standard deviation 1.0703330421004655 %",25.3%
CCn1ccnc(N2CC[C@H](C#N)C2)c1=O,inhibition,"PRVABC59, Concentration 50.0 uM, Number of replicates 1.0",9.92%
same,inhibition,"PRVABC59, Concentration 100.0 uM, Number of replicates 2.0, Standard deviation 3.4431722905816002 %",15.4%
same,inhibition,"PRVABC59, Concentration 200.0 uM, Number of replicates 3.0, Standard deviation 5.353488841443075 %",26.6%
CCn1ccnc(N2CC[C@@H](CC#N)C2)c1=O,inhibition,"PRVABC59, Concentration 49.5 uM, Number of replicates 2.0, Standard deviation 4.2825905047110036 %",7.54%
same,inhibition,"PRVABC59, Concentration 99.01 uM, Number of replicates 2.0, Standard deviation 3.0053265516656906 %",14.9%
same,inhibition,"PRVABC59, Concentration 198.0 uM, Number of replicates 2.0, Standard deviation 1.5959318913639373 %",26%
CCn1ccnc(N(C)[C@@H](CO)Cc2c[nH]c3ccccc23)c1=O,inhibition,"PRVABC59, Concentration 49.5 uM, Number of replicates 2.0, Standard deviation 1.5047267855359387 %",5.63%
same,inhibition,"PRVABC59, Concentration 99.01 uM, Number of replicates 2.0, Standard deviation 0.8040526249565179 %",13%
same,inhibition,"PRVABC59, Concentration 198.0 uM, Number of replicates 2.0, Standard deviation 1.5605190977207197 %",25.3%
c1ccc2c(CN3CCC(c4c[nH]c5cccnc45)CC3)c[nH]c2c1,inhibition,"PRVABC59, Concentration 49.5 uM, Number of replicates 2.0, Standard deviation 1.80837898184189 %",63.8%
same,inhibition,"PRVABC59, Concentration 99.01 uM, Number of replicates 2.0, Standard deviation 1.3316731742493602 %",74.9%
same,inhibition,"PRVABC59, Concentration 198.0 uM, Number of replicates 2.0, Standard deviation 0.976733320927472 %",81.5%
c1cnc2c(C3CCN(Cc4c[nH]c5ncccc45)CC3)c[nH]c2c1,inhibition,"PRVABC59, Concentration 49.5 uM, Number of replicates 2.0, Standard deviation 1.618110911749522 %",7.76%
same,inhibition,"PRVABC59, Concentration 99.01 uM, Number of replicates 2.0, Standard deviation 1.5506891039488269 %",16.5%
same,inhibition,"PRVABC59, Concentration 198.0 uM, Number of replicates 2.0, Standard deviation 1.1046722712184134 %",29.8%
C[C@@H](CO)N1CC[C@H](c2c[nH]c3ccccc23)C1,inhibition,"PRVABC59, Concentration 49.5 uM, Number of replicates 2.0, Standard deviation 2.959092091051968 %",-1.43%
same,inhibition,"PRVABC59, Concentration 99.01 uM, Number of replicates 2.0, Standard deviation 1.9403190167556676 %",0.816%
same,inhibition,"PRVABC59, Concentration 198.0 uM, Number of replicates 2.0, Standard deviation 2.4285693519175138 %",5.47%
O[C@@H]1CN(Cc2c[nH]c3ccccc23)CC[C@@H]1c1ccccc1,inhibition,"PRVABC59, Concentration 49.5 uM, Number of replicates 2.0, Standard deviation 0.3811882362248968 %",52.4%
same,inhibition,"PRVABC59, Concentration 99.01 uM, Number of replicates 2.0, Standard deviation 0.3137721603955992 %",68%
same,inhibition,"PRVABC59, Concentration 198.0 uM, Number of replicates 2.0, Standard deviation 0.1218792449994391 %",78.3%
c1ccc2c(CN3CCC(c4c[nH]c5ncccc45)CC3)c[nH]c2c1,inhibition,"PRVABC59, Concentration 49.5 uM, Number of replicates 2.0, Standard deviation 1.5803867849339672 %",58.2%
same,inhibition,"PRVABC59, Concentration 99.01 uM, Number of replicates 2.0, Standard deviation 1.538935865185685 %",72.5%
same,inhibition,"PRVABC59, Concentration 198.0 uM, Number of replicates 2.0, Standard deviation 1.43011742277759 %",82.3%
C[C@@H](Cc1c[nH]c2ccccc12)N1CC[C@H](n2ncc3ccccc32)C1,inhibition,"PRVABC59, Concentration 49.5 uM, Number of replicates 2.0, Standard deviation 0.39220306220212786 %",9.38%
same,inhibition,"PRVABC59, Concentration 99.01 uM, Number of replicates 2.0, Standard deviation 0.9766631885715499 %",10.3%
same,inhibition,"PRVABC59, Concentration 198.0 uM, Number of replicates 2.0, Standard deviation 1.7687599327172854 %",8.18%
C[C@@H](Cc1c[nH]c2ccccc12)N1CC[C@H](c2c[nH]c3ccccc23)C1,inhibition,"PRVABC59, Concentration 49.5 uM, Number of replicates 2.0, Standard deviation 2.440376707234144 %",29.4%
same,inhibition,"PRVABC59, Concentration 99.01 uM, Number of replicates 2.0, Standard deviation 1.7661943697547304 %",46%
same,inhibition,"PRVABC59, Concentration 198.0 uM, Number of replicates 2.0, Standard deviation 0.6921254310022592 %",60.4%
O[C@H]1CCCN(Cc2c[nH]c3ccccc23)C1,inhibition,"PRVABC59, Concentration 49.5 uM, Number of replicates 2.0, Standard deviation 18.69396289412785 %",21%
same,inhibition,"PRVABC59, Concentration 99.01 uM, Number of replicates 2.0, Standard deviation 0.9286103864725214 %",13.9%
same,inhibition,"PRVABC59, Concentration 198.0 uM, Number of replicates 2.0, Standard deviation 2.4132961769541357 %",24.7%
